Results filed as inconclusive are left out. A number with no mark means an inactive call. Calls of active or inactive are those of the source. Calls come from the whole dose curve; as a rule, active = well fitted cell-killing curve with a large enough effect; inconclusive = small, poorly fitted or top-dose-only effect, or effect the other way; inactive = no such curve, though single readings can be large or run the other way.
Each compound was assayed on C33A (assay: Confirmatory qHTS for gynecologic anti-cancer compounds from libraries of approved drugs and bioactive compounds). Settings: gynecologic cancer cell panel viability, ATPlite luminescence, 48 h; series mostly up to 57.6 µM; activity change, negative = viability loss: at the top concentration.
How it was run: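 ATPlite luminescence read-out of cell viability; IC50 from 11-point 1:3 titrations, 57.5 uM to 0.977 nM, 48 h compound exposure at 37 C, 5% CO2. Cells seeded at 1,000/well 16 h before dosing.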
% is set by controls: 0 for no effect and ±100 for the full control effect; potency is the fitted concentration of half-maximal effect.
Note: nearly all actives have a fitted effect of over 55% in size.

Row | Compound | Potency | activity change, negative = viability loss
1 | CCC1=CC2CN(C1)Cc1c([nH]c3ccccc13)[C@@](C(=O)OC)(c1cc3c(cc1OC)N(C)[C@H]1[C@@](O)(C(=O)OC)[C@H](OC(C)=O)[C@]4(CC)C=CCN5CC[C@]31[C@@H]54)C2 (stereo partly drawn) | 0.211 µM (active) | 
2 | Nc1cccc(-c2cc3c(Oc4cccc(O)c4)ncnc3[nH]2)c1 |  | -12.5%
3 | CC(=O)Nc1cccc(-n2c(=O)n(C3CC3)c(=O)c3c(Nc4ccc(I)cc4F)n(C)c(=O)c(C)c32)c1 |  | -5.55%
4 | Cc1cncc2cccc(S(=O)(=O)N3CCCN(C(=O)CN)C[C@@H]3C)c12 |  | 8.41%
5 | CO[C@@]12[C@H](COC(N)=O)C3=C(C(=O)C(C)=C(N)C3=O)N1C[C@@H]1N[C@@H]12 |  | -5.23%
6 | Oc1cn2c(n1)Nc1ccc(Cl)c(Cl)c1C2 |  | -2.44% [at 19.5 µM]
7 | CN1C(=O)C(Cc2c[nH]c3ccccc23)NC1=S (stereo not drawn) |  | 12.4% [at 19.5 µM]
8 | COc1cc(F)c(F)c(Nc2ccc(I)cc2F)c1NS(=O)(=O)C1(CC(O)CO)CC1 (stereo not drawn) |  | 1.44%
9 | Cc1ccc(C(=O)Nc2ccc(CN3CCN(C)CC3)c(C(F)(F)F)c2)cc1C#Cc1cnc2[nH]ncc2c1 | 17.2 µM (active) | 
10 | CC(C)C[C@H](NC(=O)[C@@H](NC(=O)c1cccc(-c2ccccc2)n1)[C@@H](C)O)B(O)O | 0.385 µM (active) | 
11 | NS(=O)(=O)OC[C@@H]1C[C@@H](n2ccc3c(N[C@H]4CCc5ccccc54)ncnc32)C[C@@H]1O | 4.85 µM (active) | 
12 | Cc1c(NC(=O)OCC2COCCN2)cn2ncnc(Nc3ccc4c(cnn4Cc4cccc(F)c4)c3)c12 (stereo not drawn) | 24.3 µM (active) | 
13 | Cc1cnc(Nc2cccc(CN3CCOCC3)c2)nc1Nc1cccc(S(=O)(=O)NC(C)(C)C)c1 | 24.3 µM (active) | 

Reference: PubChem BioAssay AID1345085 (National Center for Advancing Translational Sciences (NCATS), 2018)
